Out of some 300,000 compounds screened, about 2,400 (0.8%) were called active. The sample as a whole holds a higher share of actives than the screen did. Values without a mark were called inactive.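 How the source made its calls: active means Every replicate reaches about 75%, or at least half do and their mean reaches it too (limit read from the data); inconclusive means At least half of replicates reach the limit but their mean does not; inactive means Under half of replicates reach the limit.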

The record followed here is PubChem BioAssay AID435005 (Broad Institute, 2010).

A short description of this test: INS-1E beta cell survival under cytokines – luminescence, primary screen (AID 435005).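 Further: 0% = cytokine-treated negative control wells and 100% = positive control rescue; higher means more ATP so stronger rescue from cytokine killing.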 The settings on record: INS-1E cytokine-induced death, ATP luminescence, 48 h; hits give high values; percent of positive-control rescue, neutral wells zero; concentration not given here.
For `Cc1ccc(C(=O)NCCNC(=O)c2cnccn2)cc1`, the protection from apoptosis was -7.48%.

In the case of `O=C(NCCCN1CCOCC1)c1cn(-c2ccccc2)nc1-c1ccc(F)cc1`, the protection from apoptosis is -0.73%.

In the case of `O=C(Nc1ccccc1Cl)Nc1cccc2cccnc12`, the protection from apoptosis was 15.9%.

With `COc1ccccc1OCCNc1cc(N2CCOCC2)ccc1[N+](=O)[O-]`, the protection from apoptosis was -8.92%.

As for `Cc1c(Cl)c([N+](=O)[O-])nn1Cc1ccc(C(=O)N/N=C\c2cc(Cl)ccc2O)o1`, the protection from apoptosis was 89.7% (active).

For the compound `CCc1ccc(-n2c(SCc3cc(=O)n4cc(Br)ccc4n3)nc3[nH]ncc3c2=O)cc1`, the protection from apoptosis is 16.3%.

Regarding `Cc1cc(C(=O)NC2CCCc3c2cnn3-c2cccc(C)c2C)c(C)o1` (configuration not stated), the protection from apoptosis was 41.6%.

For the compound `COc1ccc(NS(=O)(=O)c2cc(NC(=O)c3ccc(S(=O)(=O)N(C)C)cc3)ccc2N2CCOCC2)cc1`, the protection from apoptosis is 5.26%.

Consider `O=C(c1cccc(Cl)c1)N1CCN(Cc2ccccc2)CC1`, for which the protection from apoptosis is -9.96%.

Turning to `CCN(C[C@H]1N[C@@](Cc2ccccc2)(C(=O)OC)[C@H]2C(=O)N(Cc3ccccc3)C(=O)[C@@H]12)C(=O)c1ccc(C)cc1`, the protection from apoptosis was 13.6%.

As to `COc1ccc(/C=N/Nc2cc(N3CCOCC3)nc(C)n2)c(OC)c1`, the protection from apoptosis was -0.288%.

For `Cc1noc(C)c1C(=O)N1CCOCC1`, the protection from apoptosis is -4.19%.

As to `COc1ccc(CCNc2cc(N3CCN(C(=O)c4ccccc4OC)CC3)ccc2[N+](=O)[O-])cc1OC`, the protection from apoptosis is 85.3% (active).

`Cc1cc(C)c[n+](-c2nc3ccccc3nc2[N-]S(=O)(=O)c2cccs2)c1`: the protection from apoptosis was -3.34%.

Regarding `CCOC(=O)c1ccc(-c2ccc(C(=O)Nc3cccnc3)o2)cc1`, the protection from apoptosis is 3.72%.

Take `CC(C)(C)C(=O)Nc1ccc(C(=O)N/N=C/c2ccccc2OC(=O)c2ccc(Cl)cc2Cl)cc1`: the protection from apoptosis was 87.8% (active).

For `Cc1cc(C)nc(N/N=C/c2ccncc2)n1`, the protection from apoptosis is -0.736%.

As to `COc1cc(OC)cc(C(=O)N[C@H](C(=O)NNC(=O)c2ccc(Br)cc2)C(C)C)c1`, the protection from apoptosis was -4.34%.

For `FC(F)(F)c1nc2ccccc2nc1N/N=C/c1ccc(Cl)cc1`, the protection from apoptosis was 7.12%.

Turning to `CC(C)CC[n+]1ccn(C2=C([O-])c3ccccc3C(=O)/C2=N\S(=O)(=O)c2ccccc2)c1`, the protection from apoptosis is 95% (active).

Take `Cc1cc(Nc2ccccc2)n(C(=O)c2ccc(N)cc2)n1`: the protection from apoptosis was -16.4%.

Consider `Cc1ccc(S(=O)(=O)Nc2nc(C)cc(N/N=C/c3ccc(O)cc3)n2)cc1`, for which the protection from apoptosis was -0.0503%.

Regarding `Cc1ccc(C)c(S(=O)(=O)N2CCN(C(=O)Nc3ccccc3)CC2)c1`, the protection from apoptosis was -4.43%.

Take `Cc1cc(NC(=O)COC(=O)/C=C/c2ccc(C)o2)no1`: the protection from apoptosis was -0.145%.

For the compound `Cc1ccc(-c2nn(-c3ccccc3)cc2C(=O)NC2CCC(O)CC2)cc1` (configuration not stated), the protection from apoptosis was 1.53%.

Turning to `COc1ccccc1C(=O)OCC(=O)Nc1cccc(S(=O)(=O)NC2=NCCCCC2)c1`, the protection from apoptosis was -2.64%.

Regarding `CCCCNc1c(-c2ccc(OC)c(Sc3ccc(OC)cc3)c2)nc2ccc(Cl)cn12`, the protection from apoptosis was 16.9%.

Take `Cc1ccc(C2CC(c3cccc(Br)c3)n3nc(N)nc3N2)cc1` (configuration not stated): the protection from apoptosis was 91.3% (active).

As for `CCC(=O)OCCNc1nc(-c2ccccc2)nc2ccccc12`, the protection from apoptosis was 0.204%.

On to `CCc1ccc(OCC2c3cc(OC)c(OC)cc3CCN2C(C)=O)cc1` (configuration not stated), for which the protection from apoptosis is -2.37%.

For the compound `CCn1c(=N)n(CC(=O)c2cccc(OC)c2)c2ccccc21`, the protection from apoptosis is -5.87%.

Take `COc1ccc(C(=O)Nc2cc(S(=O)(=O)N3CCCC3)ccc2Cl)cc1`: the protection from apoptosis was -1.79%.

`CN(c1ccccc1)S(=O)(=O)c1ccc(C(=O)N2CCN(c3ccccc3Cl)CC2)cc1`: the protection from apoptosis is 3.55%.

`CC(=O)c1ccc(NC(=O)CSc2nc3ccccc3c(=O)n2CCCN2CCOCC2)cc1`: the protection from apoptosis is -12.1%.

With `COc1ccc(CC(=O)Nc2nc(-c3ccc(F)c(F)c3)cs2)cc1OC`, the protection from apoptosis was 97.5% (active).

`COc1ccccc1NC(=O)/C=C/C(=O)O`: the protection from apoptosis is -6.73%.

`CSc1ncccc1C(=O)NCC(c1ccco1)N1CCCCC1` (configuration not stated): the protection from apoptosis was -20.2%.

As for `CC(OC(=O)c1ccc([N+](=O)[O-])cc1)C(=O)NCC1CCCCC1` (configuration not stated), the protection from apoptosis was -1.81%.

Consider `Cc1ccc(S(=O)(=O)N(C)C)cc1NC(=O)CN1c2cccc3cccc(c23)S1(=O)=O`, for which the protection from apoptosis was -0.228%.

Regarding `Cc1cccc(NC(=O)c2ccc(S(=O)(=O)N(C)c3ccccc3)cc2)n1`, the protection from apoptosis is -7.09%.

Turning to `Cc1ccc(SCc2c(C(=O)N/N=C/C3CC=CCC3)nnn2-c2nonc2N)cc1` (configuration not stated), the protection from apoptosis is -2.44%.

For the compound `CCn1ccnc1CN(C)C(=O)c1cc(COc2ccc(-n3cncn3)cc2)on1`, the protection from apoptosis was -3.2%.

Regarding `COc1ccc(S(=O)(=O)N2CCN(CC(=O)N3CCOCC3)CC2)cc1OC`, the protection from apoptosis was -2.22%.

For the compound `CCCCN(C(=O)C1=NN(c2cc(C)ccc2C)C(=O)CC1)c1c(N)n(CCC)c(=O)[nH]c1=O`, the protection from apoptosis was 1.47%.

Consider `CCOc1ccc(CN2CCCN(C)CC2)cc1`, for which the protection from apoptosis is -3.58%.

In the case of `OCCNc1nc(Nc2ccc(Cl)c(Cl)c2)nc2ccccc12`, the protection from apoptosis was 89.8% (active).

As to `Cc1cc(N2CCCC2)ccc1NC(=O)COc1ccc(Cl)cc1`, the protection from apoptosis is -16.4%.

`O=C(Cn1cnc2c(OCc3ccccc3)ncnc21)NCc1nc2ccccc2[nH]1`: the protection from apoptosis was -9.45%.

Turning to `CC(C)OCCCNc1ncnc2c1[nH]c1ccc(F)cc12`, the protection from apoptosis was 104% (active).

Consider `NS(=O)(=O)c1ccc(CNC(=S)NC(=O)c2ccco2)cc1`, for which the protection from apoptosis was 2.51%.

As for `Cc1c(CC(=O)NCCCCCC(=O)O)c(=O)oc2cc3occ(-c4ccccc4)c3cc12`, the protection from apoptosis was -7.43%.

As for `Cc1c(C(=O)Nc2cccc(S(=O)(=O)N3CCOCC3)c2)oc2ccccc12`, the protection from apoptosis was -9.31%.

`Cc1ccc(-n2[nH]c(C)c(/C=N/NC(=O)c3cccc([N+](=O)[O-])c3)c2=O)cc1C`: the protection from apoptosis is 106% (active).

Regarding `COc1ccc(NC(=O)CNc2cc(S(=O)(=O)N3CCOCC3)ccc2N2CCOCC2)c(OC)c1`, the protection from apoptosis was -2.12%.

On to `COc1cc(C(=O)OCc2cc(=O)n3ccsc3n2)ccc1OC(C)C`, for which the protection from apoptosis was -0.396%.

Regarding `Oc1ccc(CN2CCN(c3ncccn3)CC2)cc1`, the protection from apoptosis is -1.21%.

In the case of `O=Cc1cn(Cc2ccccc2)nc1-c1cccnc1`, the protection from apoptosis was 0.63%.

Consider `C/C(=N\NC(=O)Cc1ccc(Cl)cc1)c1ccccn1`, for which the protection from apoptosis is 87.6% (active).

In the case of `Clc1ccc(CN2CCN(/N=C/c3cccnc3)CC2)cc1`, the protection from apoptosis was -0.218%.

On to `CCCOc1ccc(C(=O)NCCc2ccccc2)cc1`, for which the protection from apoptosis is 9.99%.

Regarding `Cc1ccc(-c2csc(NC(=O)C3=COCCO3)n2)cc1C`, the protection from apoptosis was 98.3% (active).

`O=C(N/N=C/c1ccccc1O)C1CCCC1`: the protection from apoptosis was 8.23%.

Take `CCNC(=S)N1CCN(S(=O)(=O)c2ccc(Cl)s2)CC1`: the protection from apoptosis is -2.64%.

Take `COc1cccc(/C=N/NC(=O)c2[nH]nc3c2CCc2ccccc2-3)c1O`: the protection from apoptosis was 82.2% (active).

Consider `Cc1ccc2nc(-c3ccc(NC(=O)c4cccnc4)cc3)oc2c1`, for which the protection from apoptosis was 106% (active).

With `C/C(=N\NC(=O)c1ccccc1F)c1ccccn1`, the protection from apoptosis was 92% (active).

For the compound `N#Cc1cccc(NC(=O)C2CCCN(C(=O)c3ccc(Cl)cc3)C2)c1` (configuration not stated), the protection from apoptosis was 0.765%.

For the compound `COc1ccc(CCNC(=O)CSc2nnc(CNC(=O)c3cccs3)o2)cc1OC`, the protection from apoptosis is -5.35%.

With `CC(C(=O)N1CCc2ccccc21)N(C)CC(=O)Nc1ccc(F)cc1` (configuration not stated), the protection from apoptosis was 6.77%.

For the compound `O=C1COc2ccc(C(=O)COC(=O)c3ccccc3Cl)cc2N1`, the protection from apoptosis was -5.54%.

Consider `COc1ccc(CNc2nc(NCc3ccc(OC)cc3)c3ncn(C4CCCC4)c3n2)cc1`, for which the protection from apoptosis is -10.2%.

For `Cc1ccc(C)c(NS(=O)(=O)c2ccc(OCC(=O)NCc3cccnc3)cc2)c1`, the protection from apoptosis was 99.2% (active).

For `O=C(NCCc1c[nH]c2ccccc12)C1CCN(Cc2ccc(Br)cc2)CC1`, the protection from apoptosis is -12.4%.

For the compound `Cc1cc2nc(-c3ccc(NC(=O)c4cccnc4)cc3)oc2cc1C`, the protection from apoptosis was 104% (active).

Turning to `COC(=O)c1ccccc1NC(=S)NC(=O)c1ccccc1F`, the protection from apoptosis was 1.17%.

For the compound `Cc1ccc(S(=O)(=O)N2[C@@H](c3ccc(Br)cc3)C(C(=O)O)=C[C@H]2CC2CCCC2)cc1`, the protection from apoptosis was -9.97%.

As for `Cc1ccc(-n2ncc3c2CCCC3NC(=O)c2cnccn2)cc1C` (configuration not stated), the protection from apoptosis was 2.44%.

As to `Cn1c(=O)[nH]c(=O)c2c1nc(N1CCN(CCO)CC1)n2CCSc1nc2ccccc2s1`, the protection from apoptosis was 2.68%.

As for `O=C(COC(=O)c1n[nH]c2ccccc12)Nc1ccccc1Br`, the protection from apoptosis was 2.52%.

Regarding `O=C(Cc1ccc(Cl)c(Cl)c1)Nc1ccc(SC(F)F)cc1`, the protection from apoptosis was -2.99%.

As to `CC(C)(C)NS(=O)(=O)NC(=O)C1=C(N2CCCC2)COC1=O`, the protection from apoptosis is -7.92%.

With `CC(=O)N1c2ccc(S(=O)(=O)N3CCCC(C(=O)Nc4cccc(Cl)c4)C3)cc2CC1C` (configuration not stated), the protection from apoptosis is 6.26%.

As for `COc1ccccc1N(CC(=O)Nc1ccc(C)cc1Cl)S(=O)(=O)c1cccs1`, the protection from apoptosis is -11%.

Turning to `CCN(CC)CCOc1ccc2c(c1)C(=NNC(=O)c1ccccn1)c1cc(OCCN(CC)CC)ccc1-2`, the protection from apoptosis was 107% (active).

As for `Clc1ccc(C[n+]2cc(-c3ccccc3)n3c2CCC3)cc1`, the protection from apoptosis was -17.9%.

`O=C(Nc1nc2c(F)cc(F)cc2s1)C1COc2ccccc2O1` (configuration not stated): the protection from apoptosis is 8.45%.

Consider `O=C(CNC(=O)c1ccco1)NNC(=O)c1ccc(Br)cc1`, for which the protection from apoptosis is -6.27%.
